VHR inh abs = DUSP3 (human) phosphatase inhibition. P51452. recombinant VHR phosphatase, pNPP absorbance. inhibition, % at 13.3 µM. 290,000 tested, 0.52% active; in the data active means inhibition above about 50%
Target sequence (P51452 whole entry, looked up): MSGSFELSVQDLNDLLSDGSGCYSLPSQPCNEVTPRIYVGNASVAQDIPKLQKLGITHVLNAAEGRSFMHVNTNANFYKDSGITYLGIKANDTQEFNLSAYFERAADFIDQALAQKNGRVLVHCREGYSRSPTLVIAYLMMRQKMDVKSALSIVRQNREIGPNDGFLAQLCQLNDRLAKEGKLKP
GDH-TPI inh = inhibits GDH-TPI coupling enzymes, artifact for Mtb FBA screen; GDH-TPI coupled enzyme counterscreen, NADH absorbance; inhibition, % at 4.8 µM; 360,000 tested, 1.2% active; AID 588335; in the data active means inhibition above about 30%;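 further: 0% = DMSO wells and 100% = wells lacking the enzyme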
FBA Mtb inh = inhibitors of M. tuberculosis fructose-bisphosphate aldolase; P9WQA3; purified M. tuberculosis FBA, fluorescence read-out; inhibition, % at 1 µM; 360,000 tested, 2.3% active; AID 588726; in the data active means inhibition above about 27%;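 further: 0% = vehicle and 100% = reference inhibitor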
Target sequence (P9WQA3 whole entry, looked up): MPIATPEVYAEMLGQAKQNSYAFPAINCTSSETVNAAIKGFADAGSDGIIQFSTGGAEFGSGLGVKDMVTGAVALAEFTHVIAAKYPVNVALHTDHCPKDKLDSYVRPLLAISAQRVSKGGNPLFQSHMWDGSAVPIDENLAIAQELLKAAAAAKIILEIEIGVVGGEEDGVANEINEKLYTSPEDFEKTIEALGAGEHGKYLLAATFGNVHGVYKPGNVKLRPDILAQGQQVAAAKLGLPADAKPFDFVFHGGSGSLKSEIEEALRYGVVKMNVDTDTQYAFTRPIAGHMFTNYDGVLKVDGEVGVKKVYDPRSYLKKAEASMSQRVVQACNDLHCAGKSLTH
Mtb bLac sens = beta-lactam sensitization of Mtb H37Rv; M. tuberculosis H37Rv growth with meropenem, percent inhibition; inhibition, % at 25 µM; 330,000 tested, 0.27% active; AID 434955; call rule not given here;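 further: growth measured after seven days incubation then overnight dye step; 0% = bacteria only wells and 100% = bacteria with antibiotic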
Mtb hypoxia inh = Mtb hypoxia fluorescent reporter inhibition; fluorescence inhibition, % (concentration not given with the values); 300,000 tested, 0.1% active; M. tuberculosis hypoxia-regulated fluorescent reporter, fluorescence; in the data active means fluorescence inhibition mostly above about 23%, no sharp cut-off; inactive means mostly below about 17%
* = called active by the depositor. This is a sample that favours compounds with a hit; in the whole collection about 3.6% have one here.

`Cn1c(C(=O)NCCC2=CCCCC2)cc2c(=O)n3ccccc3nc21` gave VHR inh abs -1.4, GDH-TPI inh 4.1, FBA Mtb inh 113.6*, Mtb bLac sens 2.0 and Mtb hypoxia inh 10.3.
For N#C/C(=C(/O)COC(=O)CSc1ccc2ccccc2c1)c1nc2ccccc2[nH]1 the results were VHR inh abs 17.7, GDH-TPI inh 37.8*, FBA Mtb inh 2.4, Mtb bLac sens 84.4 and Mtb hypoxia inh -3.9.
Screening COC(=O)C1=C(c2cccc(NC(C)=O)c2)CC2CCC1N2C (stereo unspecified) returned Mtb hypoxia inh 2.4.
COc1ccc(N2CCN(C(=O)c3nn(C)c4c3CS(=O)(=O)c3ccccc3-4)CC2)cc1 was read as VHR inh abs -3.6, GDH-TPI inh -2.6, FBA Mtb inh -2.9, Mtb bLac sens 2.4 and Mtb hypoxia inh 12.8.
`CN(C)c1ccc(/C=N/NC(=O)CCC(=O)NCc2ccccc2)cc1` gave VHR inh abs -1.5, GDH-TPI inh 32.5*, FBA Mtb inh 22.9 and Mtb bLac sens 2.9.
`O=C1CC(c2ccc(F)cc2)CC2=C1C(c1ccc([N+](=O)[O-])o1)Nc1ccccc1N2` (stereo unspecified) gave VHR inh abs 16.2, GDH-TPI inh 37.9*, FBA Mtb inh 2.7, Mtb bLac sens 58.9 and Mtb hypoxia inh 2.9.
For O=C1c2ccc3c4c(ccc(c24)C(=O)N1c1cccc(O)c1)CC3 the results were VHR inh abs 28.4, GDH-TPI inh 9.3, FBA Mtb inh 2.9, Mtb bLac sens 2.6 and Mtb hypoxia inh -8.0.
O=C1CC(c2ccccc2)CC2=C1C(c1ccccn1)Nc1ccccc1N2 (stereo unspecified) was read as VHR inh abs -1.7, GDH-TPI inh 27.5, FBA Mtb inh -1.6, Mtb bLac sens 6.2 and Mtb hypoxia inh 1.2.
`CC(C)CNC(=O)/C=C/C=C/c1ccc2c(c1)OCO2` gave GDH-TPI inh 38.9*, FBA Mtb inh 8.3 and Mtb bLac sens 3.1.
For CCC1CCCCN1CCCNC(=O)c1ccc2nc(N3CCC(C)CC3)sc2c1 (stereo unspecified) the results were VHR inh abs 51.3*, GDH-TPI inh 5.2, FBA Mtb inh 2.7, Mtb bLac sens 5.6 and Mtb hypoxia inh 2.3.
COc1cc(C=NNc2nc(Nc3ccccc3)nc(N3CCOCC3)n2)ccc1OC(=O)c1ccco1 was read as Mtb hypoxia inh 1.0.
Screening COc1cc(C=NNC(=O)CCC(=O)Nc2ccc(Br)cc2)ccc1O returned Mtb hypoxia inh 16.2.
Screening O=C(O)c1cccc(N2C(=O)c3cccc4cccc(c34)C2=O)c1 returned VHR inh abs 38.8, GDH-TPI inh 19.2, FBA Mtb inh 3.2, Mtb bLac sens 1.4 and Mtb hypoxia inh 6.2.
`Cc1ccc(S(=O)(=O)N/N=C/c2ccc(O)c(O)c2)cc1[N+](=O)[O-]` gave VHR inh abs 1.5, GDH-TPI inh 32.9*, FBA Mtb inh -2.6 and Mtb bLac sens -10.1.
For Cc1ccc(C(=O)NCc2ccc3c(c2)OCO3)c(C)c1 the results were VHR inh abs -5.4, GDH-TPI inh 4.1, FBA Mtb inh 152.6*, Mtb bLac sens 5.6 and Mtb hypoxia inh 17.8.
For Cc1cc(NC(=O)c2ccc3c(c2)OCCO3)ccc1NC(=O)c1ccco1 the results were VHR inh abs 2.0, GDH-TPI inh 1.9, FBA Mtb inh -4.9, Mtb bLac sens -7.1 and Mtb hypoxia inh -2.1.
O=C(NN=Cc1cccc2ccccc12)c1ccc(CN2CCOCC2)cc1 was read as Mtb hypoxia inh -3.7.
COc1ccc2cc3cc(C(=O)NCc4ccccn4)oc3nc2c1 was read as VHR inh abs 19.2, GDH-TPI inh 27.3, FBA Mtb inh active and Mtb bLac sens 16.8.
For COc1ccccc1C=NNc1nc(C)cc(=O)[nH]1 the results were GDH-TPI inh 37.2* and FBA Mtb inh -0.1.
CC1(C)CC(NC(=O)c2ccc(Cl)cc2)CC(C)(C)N1 was read as VHR inh abs 35.7, GDH-TPI inh 2.4, FBA Mtb inh 0.5, Mtb bLac sens -0.4 and Mtb hypoxia inh 16.8.
For CCc1cc(C(=O)N/N=C/c2c(C)[nH]c3ccccc23)cs1 the results were VHR inh abs 19.7, GDH-TPI inh 31.8*, FBA Mtb inh 3.6 and Mtb bLac sens 1.2.
Screening Clc1cccc(-c2cccc3nccn23)c1Cl returned GDH-TPI inh 4.0 and FBA Mtb inh 6.8.
For COc1ccc(C=C2C(=O)OC(C)(C)OC2=O)cc1OC the results were VHR inh abs 1.4, GDH-TPI inh 8.0, FBA Mtb inh 4.8 and Mtb bLac sens 3.0.
Screening CCCc1c(C(=O)NN=Cc2ccccc2C(F)(F)F)nnn1-c1nonc1N returned Mtb hypoxia inh 2.0.
CN1CC(=O)N2C3c4ccccc4OCC3C(c3ccccc3)[C@]2(C)C1=O (stereo partly specified) was read as Mtb hypoxia inh 19.0.
For O=C(CN1CCCCCC1)NN=Cc1cccs1 the results were Mtb hypoxia inh 7.0.
Screening CCC1C(=O)OCC1Cc1cncn1C (stereo unspecified) returned Mtb hypoxia inh -2.0.
`Cc1c(CCC(=O)O)c(=O)oc2cc(O)ccc12` gave VHR inh abs 1.0, GDH-TPI inh 20.2, FBA Mtb inh active, Mtb bLac sens -8.2 and Mtb hypoxia inh 3.0.
For CCOc1cccc2cc(-c3csc(NC(=O)CCC(=O)NCCCN4CCC(C)CC4)n3)c(=O)oc12 the results were VHR inh abs 18.4, Mtb bLac sens -4.2 and Mtb hypoxia inh -8.2.
Screening O=C(N/N=C/c1cc(Br)c(O)c(Br)c1)c1cc2c(ccc3ccccc32)o1 returned VHR inh abs -1.9, GDH-TPI inh 32.6*, FBA Mtb inh 4.7 and Mtb bLac sens 35.4.
`O=c1oc2c(CN3CCCCC3)c(O)ccc2c2c1CCCC2` gave VHR inh abs 24.3, GDH-TPI inh 23.7, FBA Mtb inh active, Mtb bLac sens 3.8 and Mtb hypoxia inh 14.1.
`O=C(NN=Cc1ccccn1)c1ccco1` gave Mtb hypoxia inh 9.2.
For COc1ccc(C(=O)/C=C/N(C)C)cc1OC the results were VHR inh abs 24.5, GDH-TPI inh 33.6*, FBA Mtb inh 0.2 and Mtb bLac sens 7.2.
O=S1(=O)CC/C(=N/Nc2ccccn2)c2cc(F)ccc21 was read as VHR inh abs -2.8, GDH-TPI inh 32.9*, FBA Mtb inh 0.7 and Mtb bLac sens -7.8.
Screening CCC(=O)Nc1ccc2oc(-c3cccc(C)c3)nc2c1 returned VHR inh abs 2.4, GDH-TPI inh 4.6, FBA Mtb inh 139.2*, Mtb bLac sens 4.9 and Mtb hypoxia inh 15.1.
`Cc1ccc(-c2ccc(SCC(=O)NCC3CCCO3)nn2)cc1` (stereo unspecified) gave VHR inh abs -12.0, GDH-TPI inh 7.3, FBA Mtb inh 5.0, Mtb bLac sens 1.0 and Mtb hypoxia inh 6.1.
For COc1cccc(CNC(=O)c2cc(C3CC3)nc3c2cnn3C(C)C)c1 the results were GDH-TPI inh 4.0, FBA Mtb inh 9.6, Mtb bLac sens 9.6 and Mtb hypoxia inh 10.8.

Source: PubChem BioAssay (several laboratories)
